Results reported in PubChem BioAssay (NCI).
The panel holds about 83,000 compounds, 20% with a hit somewhere; the sample as a whole holds those more often.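 Testing used 96-well plates and a 48-hour single-concentration exposure. Example: -40 means 40% of the starting cells died.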 Active and inactive are the calls of the source. The calls were made as follows: active = growth percent below 10; inactive = the rest.

Experiments:
Assay in all cases: NCI-60 one-dose screen, 48 h (100 = growth as untreated, 0 = no growth, -100 = all killed)
Details in all cases: 10 µM unless noted
NCI-H23 lung = tested on: NCI-H23 lung
NCI-H226 lung = tested on: NCI-H226 lung
HOP-62 NSCLC = tested on: HOP-62 NSCLC
NCI-H460 lung = tested on: NCI-H460 lung
HOP-92 NSCLC = tested on: HOP-92 NSCLC
NCI-H522 lung = tested on: NCI-H522 lung
A549/ATCC NSCLC = tested on: A549/ATCC NSCLC
COLO 205 colon = tested on: COLO 205 colon
DU-145 prostate = tested on: DU-145 prostate
K-562 leukemia = tested on: K-562 leukemia
MALME-3M melanoma = tested on: MALME-3M melanoma
MDA-MB-231 breast = tested on: MDA-MB-231 breast
RXF 393 renal = tested on: RXF 393 renal
SF-268 CNS = tested on: SF-268 CNS
SF-539 CNS = tested on: SF-539 CNS
UACC-257 melanoma = tested on: UACC-257 melanoma
M14 melanoma = tested on: M14 melanoma
786-0 renal = tested on: 786-0 renal
SF-295 CNS = tested on: SF-295 CNS

Measured: growth

CC(C)CC1C(=O)N2CCC[C@H]2C2(O)O[C@](NC(=O)C3C=C4c5cccc6[nH]c(Br)c(c56)C[C@H]4N(C)C3)(C(C)C)C(=O)N12 (stereo partly drawn)
inactive: NCI-H23 lung 71.1% | NCI-H226 lung 59.5% | HOP-62 NSCLC 82.7% | NCI-H460 lung 57.2% | HOP-92 NSCLC 66.1% | NCI-H522 lung 53.5% | A549/ATCC NSCLC 37.9% | COLO 205 colon 47.9% | DU-145 prostate 83.6% | K-562 leukemia 34.5% | MALME-3M melanoma 74.7% | MDA-MB-231 breast 46.3% | RXF 393 renal 36.8% | SF-268 CNS 55.8% | SF-539 CNS 73.6% | UACC-257 melanoma 51% | M14 melanoma 66.3%

C#CCOc1ccc2ncnc(N3CCN(C(=O)CCl)CC3)c2c1
active: NCI-H226 lung -15.9% [8.25 µM] | NCI-H522 lung -59.5% [8.25 µM]
inactive: NCI-H23 lung 93.3% [8.25 µM] | HOP-62 NSCLC 85% [8.25 µM] | NCI-H460 lung 101% [8.25 µM] | A549/ATCC NSCLC 100% [8.25 µM] | 786-0 renal 94.5% [8.25 µM] | COLO 205 colon 96.1% [8.25 µM] | DU-145 prostate 102% [8.25 µM] | K-562 leukemia 18.9% [8.25 µM] | MALME-3M melanoma 92.4% [8.25 µM] | MDA-MB-231 breast 95.7% [8.25 µM] | RXF 393 renal 87.2% [8.25 µM] | SF-268 CNS 68.7% [8.25 µM] | SF-295 CNS 109% [8.25 µM] | SF-539 CNS 91.4% [8.25 µM] | UACC-257 melanoma 90.8% [8.25 µM] | M14 melanoma 61.7% [8.25 µM]

COC(=O)c1ccc2oc(NC(=O)c3ccc(Nc4ccc([N+](=O)[O-])cc4C)c([N+](=O)[O-])c3)nc2c1
inactive: NCI-H23 lung 95.9% | NCI-H226 lung 92.1% | HOP-62 NSCLC 107% | NCI-H460 lung 101% | HOP-92 NSCLC 101% | NCI-H522 lung 94.4% | A549/ATCC NSCLC 100% | 786-0 renal 99.8% | COLO 205 colon 107% | DU-145 prostate 108% | K-562 leukemia 104% | MALME-3M melanoma 100% | MDA-MB-231 breast 105% | RXF 393 renal 103% | SF-268 CNS 97.9% | SF-295 CNS 98.8% | SF-539 CNS 96.1% | UACC-257 melanoma 103% | M14 melanoma 110%

CSc1nc2c(c(=O)[nH]1)C1(C(=O)Nc3ccccc31)c1c(nc(SC)[nH]c1=O)N2
inactive: NCI-H23 lung 105% | NCI-H226 lung 94.9% | HOP-62 NSCLC 113% | NCI-H460 lung 103% | HOP-92 NSCLC 98.8% | NCI-H522 lung 123% | A549/ATCC NSCLC 100% | 786-0 renal 103% | COLO 205 colon 109% | DU-145 prostate 105% | K-562 leukemia 112% | MALME-3M melanoma 93.7% | MDA-MB-231 breast 107% | RXF 393 renal 103% | SF-268 CNS 98.2% | SF-295 CNS 103% | SF-539 CNS 102% | UACC-257 melanoma 104% | M14 melanoma 97.2%

Cc1nn(-c2cc(=O)[nH]c3ccc(Cl)cc23)c(N)c1C#N
inactive: NCI-H23 lung 93.8% | NCI-H226 lung 81.3% | HOP-62 NSCLC 94.9% | NCI-H460 lung 101% | HOP-92 NSCLC 104% | NCI-H522 lung 93.3% | A549/ATCC NSCLC 108% | 786-0 renal 106% | COLO 205 colon 119% | DU-145 prostate 114% | K-562 leukemia 113% | MALME-3M melanoma 105% | MDA-MB-231 breast 96.9% | RXF 393 renal 113% | SF-268 CNS 102% | SF-295 CNS 100% | SF-539 CNS 99.9% | UACC-257 melanoma 107% | M14 melanoma 110%

COc1cc2c(cc1-c1c(C)noc1C)ncc1nc(C3CCOCC3)n([C@H](C)COC(F)F)c12
inactive: NCI-H23 lung 60.1% | NCI-H226 lung 55.2% | HOP-62 NSCLC 35.2% | NCI-H460 lung 59.2% | HOP-92 NSCLC 36.9% | NCI-H522 lung 31.2% | A549/ATCC NSCLC 36.2% | 786-0 renal 48% | COLO 205 colon 31.6% | DU-145 prostate 69.2% | K-562 leukemia 30.5% | MALME-3M melanoma 71.7% | MDA-MB-231 breast 46.3% | RXF 393 renal 54.8% | SF-268 CNS 65.5% | SF-295 CNS 49.7% | SF-539 CNS 33.6% | UACC-257 melanoma 31.8% | M14 melanoma 46.2%

OCCN1CCN(c2nc(Nc3ccc(-c4nc5ccccc5[nH]4)cc3)c3cn[nH]c3n2)CC1
inactive: NCI-H226 lung 106%
active: NCI-H23 lung -75.6% | HOP-62 NSCLC -93.2% | NCI-H460 lung -85.4% | HOP-92 NSCLC -83.4% | NCI-H522 lung -85.6% | A549/ATCC NSCLC -91.9% | 786-0 renal -88.5% | COLO 205 colon -81.4% | DU-145 prostate -87.1% | MALME-3M melanoma -74.2% | MDA-MB-231 breast -77% | RXF 393 renal -93.6% | SF-268 CNS -80.9% | SF-295 CNS -96% | SF-539 CNS -85.4% | UACC-257 melanoma -89% | M14 melanoma -78.3%

Nc1ccc(-c2cc3c(Nc4ccc(Oc5cccc(C(F)(F)F)c5)c(Cl)c4)ncnc3s2)cc1
inactive: NCI-H23 lung 69.6% | NCI-H226 lung 69% | HOP-62 NSCLC 90.2% | NCI-H460 lung 69.5% | HOP-92 NSCLC 87.8% | NCI-H522 lung 53.6% | A549/ATCC NSCLC 51.4% | 786-0 renal 73.9% | COLO 205 colon 91.3% | DU-145 prostate 72.5% | K-562 leukemia 24.9% | MALME-3M melanoma 91.8% | MDA-MB-231 breast 95.1% | RXF 393 renal 35.7% | SF-268 CNS 66.1% | SF-295 CNS 77.2% | SF-539 CNS 74.5% | UACC-257 melanoma 77% | M14 melanoma 86.6%
